In the supplement of paper PMC13380429:

System: Vero E6 infected with SARS-CoV-2
Assay: inhibition of SARS-CoV-2 cytopathic effect; higher = more antiviral protection, active = above 15
Conditions: 48 h

Measured: inhibition of SARS-CoV-2 cytopathic effect

CCC(C)(C)C(=O)O[C@H]1C[C@@H](C)C=C2C=C[C@H](C)[C@H](CC[C@@H]3C[C@@H](O)CC(=O)O3)[C@H]21 [simvastatin]
inactive: 1 nM -3.26% | 8.33 nM 0.13% | 100 nM -0.41% | 833.33 nM -0.83% | 10000 nM 5.01%

Cc1oc(=O)oc1CN1CCN(c2cc3c(cc2F)c(=O)c(C(=O)O)c2n3C(C)S2)CC1 (stereo not given) [prulifloxacin]
inactive: 1 nM 0.31% | 8.33 nM -0.69% | 100 nM -3.24% | 833.33 nM -1.97% | 10000 nM -3.69%

C=CCN1C[C@H](C(=O)N(CCCN(C)C)C(=O)NCC)C[C@@H]2c3cccc4[nH]cc(c34)C[C@H]21 [cabergoline]
inactive: 1 nM -19% | 8.33 nM -12.2% | 100 nM -10% | 833.33 nM -8.73% | 10000 nM -14.1%

CC(C)[C@@]1(NC(=O)[C@@H]2C[C@@H]3c4cccc5[nH]cc(c45)C[C@H]3N(C)C2)O[C@@]2(O)[C@@H]3CCCN3C(=O)[C@H](Cc3ccccc3)N2C1=O [dihydroergocristine]
inactive: 1 nM 3.37% | 8.33 nM -0.59% | 100 nM 0.24% | 833.33 nM -1.73% | 10000 nM -1.9%

CCOC(=O)Nc1ccc2c(c1)N(C(=O)CN(CC)CC)c1ccccc1CC2
inactive: 1 nM -0.45% | 8.33 nM 0.56% | 100 nM 1.77% | 833.33 nM 0.29% | 10000 nM 0.79%

CC(NCCC(c1ccccc1)c1ccccc1)c1ccccc1 (stereo not given) [fendiline]
inactive: 1 nM 0.75% | 8.33 nM 2.18% | 100 nM -0.68% | 833.33 nM -4.72% | 10000 nM 11.9%
